Rows were chosen to be rich in hits. Some 0.4% of all compounds tested hit in one or more screens of this group.
GAA inhib: qHTS Assay for Inhibitors of Human alpha-Glucosidase as a Potential Chaperone Treatment of Pompe Disease | AID 1466, 2008 | purified human GAA, 4-MU-alpha-glucoside fluorescence | Potency, µM (top dose mostly 76.9 µM), without a hit: at the highest dose activity change, negative = inhibition, most hits filed as inhibitors | 200,000 tested, 0.005% active;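 also: potency is read from the fitted curve at half-maximal effect; plate controls were uninhibited enzyme wells for no effect and no-enzyme background for full effect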
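Human enzyme at 4 nM with 400 uM 4-methylumbelliferyl-alpha-D-pyranoside, citrate/phosphate buffer pH 5.0, 0.005% Tween-20, 20 min at room temperature. Compounds up to 77 uM. 4-MU fluorescence (Ex 365/Em 440) read after NaOH/glycine stop; AC50 from Hill fit.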
GAA glycogen: qHTS Assay for Inhibitors and Activators of Human alpha-Glucosidase Cleavage of Glycogen; recombinant GAA, glycogen substrate, Amplex Red glucose oxidase fluorescence; Potency, µM (doses to about 76.4 µM), for inactives: top-dose activity change, negative = inhibition, hits mostly inhibitors; 300,000 tested, 0.38% active; AID 2100, 2009;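 also: potency is read from the fitted curve at half-maximal effect; 0% = full enzyme reaction and -100% = no-enzyme basal signal; the screen sought inhibitors and activators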
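Natural-substrate format: glycogen cleavage by 4 nM human enzyme, glucose read by Amplex Red coupling (Ex 573, Em 610 nm). Normalized to enzyme and no-enzyme controls.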
GLA inh pH 4.5: qHTS Assay for Inhibitors of Human alpha-Galactosidase at pH 4.5; 230,000 tested, under 10 active; Alpha-galactosidase A (Homo sapiens), P06280; activity change, negative = inhibition, % at 105 µM; purified enzyme, 4-MU-alpha-Gal fluorescence, pH 4.5;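 also: 0% = full activity with enzyme and -100% = basal without enzyme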
Target sequence (P06280 whole entry, looked up): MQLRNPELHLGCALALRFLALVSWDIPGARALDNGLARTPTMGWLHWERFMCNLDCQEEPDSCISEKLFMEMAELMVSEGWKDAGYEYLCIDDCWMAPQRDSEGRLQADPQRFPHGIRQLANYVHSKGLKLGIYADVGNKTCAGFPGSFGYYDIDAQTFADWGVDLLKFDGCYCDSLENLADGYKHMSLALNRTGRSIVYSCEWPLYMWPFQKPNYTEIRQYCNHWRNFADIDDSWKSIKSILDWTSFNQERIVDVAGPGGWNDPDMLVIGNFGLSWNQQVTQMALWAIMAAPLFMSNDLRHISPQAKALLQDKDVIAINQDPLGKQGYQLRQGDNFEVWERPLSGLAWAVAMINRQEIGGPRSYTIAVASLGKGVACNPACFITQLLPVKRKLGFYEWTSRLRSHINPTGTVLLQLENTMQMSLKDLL
aGlu spleen mod: qHTS Assay for Inhibitors and Activators of Human alpha-Glucosidase From Spleen Homogenate; Lysosomal alpha-glucosidase (Homo sapiens), P10253; human spleen homogenate, 4-MU-alpha-glucoside fluorescence; Potency, µM (doses to about 79.9 µM), without a hit: top-dose activity change, negative = inhibition, actives largely listed as inhibitors; 240,000 tested, 0.006% active; AID 2112, 2009;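 also: potency is read from the fitted curve at half-maximal effect; 0% = enzyme with vehicle and -100% = no enzyme basal signal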
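Human spleen homogenate (1 ug) incubated with compounds and 1 mM 4-methylumbelliferyl-alpha-D-glucopyranoside in pH 5.0 citrate/phosphate buffer, 37 C, 40 min. Stopped at pH 10; 4-MU fluorescence (Ex 365/Em 440 nm); AC50 by Hill fit.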
aGal spleen mod: qHTS Assay for Inhibitors and Activators of Human alpha-Galactosidase From Spleen Homogenate. Alpha-galactosidase A (Homo sapiens), P06280. human spleen homogenate, 4MU-alpha-Gal fluorescence, 40 min. Potency, µM (doses to about 80 µM), for the others: at the top dose activity change, negative = inhibition, hits mostly inhibitors. 240,000 tested, 0.008% active;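 also: potency is read from the fitted curve at half-maximal effect; 0% = enzyme with vehicle and -100% = no enzyme basal signal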
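Inhibition or activation of alpha-galactosidase in human spleen homogenate is scored by 4-MU fluorescence after 40 min at 37C, pH 5.0, with 1 mM substrate. AC50s come from concentration-response fitted to the Hill equation.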
An asterisk follows results filed as active; ? = inconclusive; nt = no result shown; [ ] = another dose, or the depositor's remark. Calls follow the shape of the dose curve; as a rule, active = well fitted curve in the direction sought with a large enough effect; inconclusive = small, poorly fitted or top-dose-only effect, or another doubt; inactive = no such curve, though single readings can be large; an effect the other way counts as inactive or inconclusive.

SMILES	GAA inhib	GAA glycogen	GLA inh pH 4.5	aGlu spleen mod	aGal spleen mod
CCOc1ccc(S(=O)(=O)Nc2cc(Cl)ccc2O)cc1	-4%	28µM*	-7	-8%	-6%
Cc1nc2nc(SCC(=O)NCCCN3CCCCCC3)nn2c(C)c1Cc1ccccc1	nt	-9%	nt	nt	nt
Cn1cccc1C(=O)N1CCC2(CC1)CN(C(=O)Nc1cccc(F)c1)C2	nt	nt	nt	5%	11%
Cc1ccc(CNc2ccc(N3CCOCC3)cc2)s1	-3%	28µM*	5	-3%	0%
Cc1cc(S(=O)(=O)Nc2c(C(=O)O)[nH]c3ccccc23)ccc1F	2%	2.2µM*	-1	-7%	-13%
O=S1(=O)CCN(Cc2ccc(F)cc2)CC1	2%	-11%	?	-6%	-12%
O=C(Nc1ccc(C(=O)N2CCCC2)cc1)c1ccccc1[N+](=O)[O-]	1%	-7%	3	-9%	8%
Cc1ccc(SCc2cc(=O)c3c(=O)n(-c4ccccc4)[nH]c3[nH]2)cc1	-14%	10µM*	-15	-2%	-4%
COc1cc(-c2nc3cnccn3c2Nc2ccc3c(c2)OCCO3)ccc1O	-8%	7µM*	-3	-6%	-2%
CNC(=O)c1c(NC(=O)c2ccco2)sc2c1CCCC2	nt	-1%[76.3 µM]	nt	nt	nt
Cc1ccc(/C=N/c2sc3c(c2C#N)CCCCC3)o1	-3%	?	2	4%	4%
Oc1ccc(N2CCN(c3nc(-c4cccs4)nc4ccccc34)CC2)cc1	nt	25µM*	4	-6%	-5%
Cc1ccc2[nH]c(C)c(/C=N/Nc3nc4ccccc4s3)c2c1	-1%	16µM*	1	-13%	-4%
CCOC(=O)c1c(/N=C/c2ccc(OC)cc2O)sc2c1CCN(C)C2	nt	7%	-7	-1%	2%
CC(=O)N1CCN(c2ccc(NCc3cccc4ccccc34)cc2)CC1	nt	-16%[15.3 µM]	nt	nt	nt
CCOC(=O)NC1(NC2CCCCC2)Oc2ccccc2O1	3%	8.9µM*	5	3%	3%
COc1ccc2[nH]cc(CCNc3ccnc(-c4ccccc4C)n3)c2c1	nt	nt	nt	-21%	32µM*
CC(C)c1ccc(O)c(N)c1	2%	10µM*	-15	-8%	4%
Oc1c(Br)cc(Br)cc1C=Nc1ccc2c(c1)OCCO2	-8%	?	-4[21.1 µM]	5%	-12%
COc1c(O)cc2c(=O)oc3c(OC)c(O)cc4c(=O)oc1c2c34	nt	nt	-1	-2%	7%
COc1ccc(Nc2nc3c([nH]2)c(=O)[nH]c(=O)n3C)cc1	-2%	10µM*	7	-4%	3%
CCOc1cc(NC(=S)NCc2ccco2)c(OCC)cc1NC(C)=O	8%	-23%	11	-9%	9%
O=C(COc1cccc(C(F)(F)F)c1)N1CCN(c2ccccc2O)CC1	-2%	?	3	-4%	-10%
Cc1cc(NC(=O)CN2CCN(c3ccccc3O)CC2)no1	-2%	13µM*	2	-3%	-19%
CCOC(=O)CCCCC(=O)c1[nH]c(=O)[nH]c1CSc1nc(-c2ccccc2)c(C#N)c(=O)[nH]1	?	35µM*	-4	-22%	0%
SMILES	GAA inhib	GAA glycogen	GLA inh pH 4.5	aGlu spleen mod	aGal spleen mod
Cc1cc2c(cc1S(=O)(=O)Nc1cccc(Cl)c1C)OCCN2C	nt	-16%[76.3 µM]	nt	nt	nt
Cc1ccsc1C=Nc1c(C)n(C)n(-c2ccccc2)c1=O	6%	3.1µM*	-10	2%	12%
COc1cc(NC(=O)c2cccc3c2C(=O)N(C2CCCCC2)C3)cc(OC)c1	nt	2%[76.3 µM]	nt	nt	nt
O=C(CN1CCOc2ccccc21)NCc1ccco1	7%[15.4 µM]	1%	2	5%	12%
Cc1cc(Nc2ccc(Cl)cc2)n(-c2ccccc2)n1	-3%	?	-1	15%	14%
Cc1ccc2nc(-c3cccc(Cl)c3)c(Nc3ccc4c(c3)OCO4)n2c1	nt	-20%[76.3 µM]	nt	nt	nt
COc1cc(/C=N/Nc2nn3cnnc3c3ccccc23)ccc1O	-10%	18µM*	-15	6%	11%
O=C(/C=C/Nc1ccccc1)c1ccccc1	1%	9%	1	3%	1%
O=C1OCC(CO)(CO)N=C1NNc1cc(Cl)ccc1Cl	-10%	8.9µM*	0	-5%	1%
OCCCNC(=S)Nc1ccc(Nc2ccccc2)cc1	-8%	14µM*	3	1%	-3%
Nc1ccccc1C(=O)NNc1c2ccccc2nc2ccccc12	nt	40µM*	-1	1%	8%
O=C(Nc1ccccc1)Nc1ccc2ocnc2c1	0%	-13%	-4	3%	6%
Nc1nc(N2CCN(c3ccccc3)CC2)n[nH]1	7%	10µM*	-3	9%	3%
COc1ccc(-c2nc3ccccn3c2NCc2ccc3c(c2)OCO3)cc1	-2%	8.8µM*	-1	-12%	1%
CCOC(=O)c1c(/N=C/c2ccc(C)cc2O)sc2c1CCC2	2%	14µM*	-4	0%	2%
CC(NC(=O)CCCn1cc([N+](=O)[O-])cn1)c1ccccc1 (stereo not given)	-11%	6%	-2	3%	4%
C[N+](C)(C)CCN1C(=O)CSC1=O	nt	6%	7	2%	8%
Cc1cccc(N2C(=O)C(Cl)=C(Nc3c(C)n(C)n(-c4ccccc4)c3=O)C2=O)c1C	1%	?	-8	-11%	-26%
O=C1/C(=C\c2ccc(O)c(O)c2)N=C2CCCCCN12	nt	7.1µM*	-15	-7%	-7%
Cc1cc(Nc2ccccc2)n(CCO)n1	-8%	28µM*	13	4%	3%
COc1ccc(/C=N/Nc2nccnc2Cl)c(OC)c1	7%	?	-1	-5%	-25%
CNC(=O)c1c(NC(=O)Cc2coc3ccc(OC)cc23)sc2c1CCCC2	nt	-9%[76.3 µM]	nt	nt	nt
Cc1ccccc1N1C(=O)CC(N(O)c2ccccc2)C1=O (stereo not given)	0%	4µM*	4	-2%	-7%
Cc1cc(C)cc(NC(=O)CCNS(=O)(=O)c2ccc3c(c2)oc(=O)n3C)c1	4%	-6%	-1	2%	6%
CCOC(=O)NC1(NC(C)C)Oc2ccccc2O1	-8%	11%	-5	-3%	2%

Screening results deposited in PubChem BioAssay by National Center for Advancing Translational Sciences (NCATS).
